From PubChem
ATXN2 expr inh: reduces ATXN2 reporter expression in HEK-293 cells; HEK-293 ATXN2-luciferase reporter, luminescence, 24 h; Potency, µM (highest dose often 57 µM), for the others: at the top dose activity change, negative = inhibition, most hits filed as inhibitors; 360,000 compounds, 0.72% hits; AID 1745845; further: potency means the concentration at half of the fitted maximal effect; on the % scale 0 is the no-effect control and ±100 the full control effect; nearly all actives have a fitted effect of over 55% in size
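ATXN2-luciferase reporter cells (luciferase flanked by upstream and downstream ATXN2 gene portions) were treated 24 h at 37 °C with compounds at up to 57 uM. SteadyGlo luminescence gave expression; GF-AFC fluorescence gave viability.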
IL1B secr inh: inhibitors of inflammasome signaling (IL-1 beta secretion); activity change, % at 57.5 µM; 360,000 compounds, 4.7% hits; AID 743279; THP-1 LPS/ATP IL-1B secretion, AlphaLISA, 16 h; hits give low values; in the data active means activity change below about -50%; inconclusive means mostly about -30% to -49%; further: on the % scale 0 is the no-effect control and ±100 the full control effect
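THP-1 cells pretreated 1 hr with compounds (up to 57.5 uM final), then stimulated with LPS (250 ng/mL final) plus ATP (1.25 mM final); secreted IL-1B measured by AlphaLISA after 16 hr, decreased signal indicating inhibition.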
S2 tox: reduces viability in counter-screen for ATXN expression inhibitors; S2 cells (HEK-293 line with an ATXN2-luciferase reporter) viability, CellTiter-Fluor protease fluorescence, 24 h; Potency, µM (series often up to 56.7 µM), hits mostly cytotoxic; 400,000 compounds, 0.49% hits; AID 651635; further: potency means the concentration at half of the fitted maximal effect; nearly all actives have a fitted effect of over 40% in size
DRD3 antagonist: antagonists of human D3 dopamine receptor; P35462; D3R cells, DiscoveRx beta-arrestin luminescence, antagonist mode; hits give low values; 360,000 compounds, 2.5% hits; AID 652054; max response, negative = inhibition, %; in the data active means max response below about -50%; inconclusive means no clear call, values can overlap the other calls; further: on the % scale 0 is the no-effect control and ±100 the full control effect
Target sequence (P35462 whole entry, looked up): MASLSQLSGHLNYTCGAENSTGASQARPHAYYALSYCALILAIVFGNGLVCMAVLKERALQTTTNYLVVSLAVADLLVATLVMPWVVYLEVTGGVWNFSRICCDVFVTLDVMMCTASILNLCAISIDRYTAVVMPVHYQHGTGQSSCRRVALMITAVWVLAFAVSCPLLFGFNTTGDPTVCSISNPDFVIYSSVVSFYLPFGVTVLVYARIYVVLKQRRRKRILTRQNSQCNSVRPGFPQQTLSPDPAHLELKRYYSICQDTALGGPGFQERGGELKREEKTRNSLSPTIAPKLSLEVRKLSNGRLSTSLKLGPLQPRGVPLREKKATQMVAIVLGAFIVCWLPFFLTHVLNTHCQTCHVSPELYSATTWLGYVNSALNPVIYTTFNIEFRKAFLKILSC
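Cells expressing the human receptor were seeded at 1500 cells/well, incubated overnight at 37 degrees C in 5% CO2, then exposed to library compounds with dopamine controls for 90 minutes at 37 degrees C before luminescent detection.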
D3 ag: agonists of human D3 dopamine receptor | AID 652048 | max activation, % | D3R DiscoveRx beta-arrestin cells, luminescence, 90 min | 410,000 compounds, 0.58% hits | P35462; in the data active means max activation above about 30%; further: 0% is about no effect
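Agonist-mode cell screen: cells plated at 1500/well and incubated overnight at 37 °C, then exposed to library compounds for 90 min at 37 °C. Detection reagent was added for 30–60 min at room temperature, and luminescence was read.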
a7 integrin act: activators of alpha7 integrin expression for muscular dystrophy; alpha7betagal myoblasts, beta-gal FDG fluorescence, 48 h; Potency, µM (doses to about 38.3 µM), inactives show at the highest dose activation, usual class: activators; 350,000 compounds, 0.064% hits; AID 624291;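 further: potency means the concentration at half of the fitted maximal effect; 100% = response of the positive control SU9516; nearly all actives have a fitted effect of over 60% in size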
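alpha7betagal+/- myoblasts (passage 13, 250/well) treated 48 h at 37C with compounds at 1:260 dilution of DMSO stock. Lysed, then beta-galactosidase activity read as FDG fluorescence (ex 480/em 540) after 30 min, with pre-read for autofluorescence.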
* marks the source's active call; other numbers are inactive results; i = inactive; ? = inconclusive; . = not tested or not shown; [ ] = dose if it differs, or a comment. Compounds with a hit are over-represented: about 7% of the library has one in this group of screens. Unless noted, the call rests on the fitted dose curve; in most records, active means well fitted curve in the direction sought with a large enough effect; inconclusive means small, poorly fitted or top-dose-only effect, or another doubt; inactive means no such curve, though single readings can be large; an effect the other way counts as inactive or inconclusive.

SMILES	ATXN2 expr inh	IL1B secr inh	S2 tox	DRD3 antagonist	D3 ag	a7 integrin act
Cc1cccc(C=NNc2cc(N3CCOCC3)nc(OCCc3ccccn3)n2)c1	0.968µM*	.	.	.	.	.
Cc1ccc(C)c(N2CCN(CCCNC(=O)Cn3cccc3C(=O)c3ccccc3C)CC2)c1	?	-113.7*	?	-56.7*	-8.3	-70.1%
CCCn1c(C(CO)Nc2nc(-c3cccc(Br)c3)cs2)nc2ccccc21 (centres undefined)	?	-56.9*	?	-2.0	-16.8	-37.4%
O=C(Nc1ccccc1O)C(c1ccccc1)c1ccccc1	-36.1%	-63.5*	i	-19.0	12.5	-32.9%
COc1ccc(OC)c(/C=N/NC(=O)CSc2cc(C)nc3c(OC)cccc23)c1	15.6%[11.3 µM]	-72.3*	i	?	-8.5	0.0%
COc1ccc2cc3c(N)nn(C(=O)Cc4ccccc4OC)c3nc2c1	0.5%	-60.1*	?	8.4	5.3	15.1%
CCCN(CCC)CCOc1cc(C)ccc1C(C)C	-31.2%	3.6	i	?	20.2	-42.7%
CS(=O)(=O)c1ccc(C(=O)OCC(=O)NC(=O)C2CCCCC2)cc1[N+](=O)[O-]	.	-60.3*	.	?	-8.4	-23.5%
CC(=O)N(c1cccc(Br)c1)C1C=CS(=O)(=O)C1 (centres undefined)	3.0%	0.0	i	-66.9*	-14.8	-30.7%
CCCN(CCC)S(=O)(=O)c1ccc(C(=O)Nc2nnc(CSC)o2)cc1	?	86.0	?	-98.9*	2.2	-19.8%
C/C=C\C=C/C(=O)Nc1cccc(C2=NOC3(C2)C[C@H](C(N)=O)N(C(=O)CC)C3)c1 (some centres undefined)	1.8%	6.1	i	-5.3	30.8*	20.6%
COCCOC(=O)c1c(C)oc2ccc(OCc3cc(C(=O)OC)oc3C)cc12	11.7%	?	i	28.4	48.3*	11.3%
O=C(Nc1ccccc1C(=O)O)c1cccc(C(=O)Nc2ccccc2C(=O)O)c1	2.6%	32.2	i	102.4	30.4*	4.1%
CCN(CC)C(=O)CSc1nnc(-c2cc(-c3ccc(Cl)cc3)nc3ccccc23)o1	-26.6%	3.3	i	-11.1	10.3	27.1%
C=CCN=c1scc(-c2ccccc2)n1/N=C/c1ccccn1	2.7%	?	i	17.1	-3.1	-30.5%
C=CCNCCOCCOc1ccc(C)cc1Br	10.5%	-21.0	i	?	-8.1	-42.1%
CSCCC(C(=O)NC1CCCC1)n1c(C2CCCC2)nc2ccccc21 (centres undefined)	.	-87.8*	.	2.3	-3.8	.
CC1Cn2c(nnc2-c2ccccc2O)S1 (centres undefined)	-1.1%	-19.7	i	-10.4	1.6	-11.8%
O=C(CSc1nnc(Cc2ccccc2)o1)NCCc1ccccc1	-1.0%	4.4	i	-20.0	-11.4	28.6%
C=CC[C@@H](CC(=O)N[C@@H](CO)Cc1ccccc1)C(=O)NC[C@@H](OC(=O)[C@@H](CC=C)Cc1ccc(F)cc1)c1ccccc1	?	12.2	?	2.4	5.1	-13.4%
Cc1ccc(C2(CCNS(=O)(=O)c3ccc(C)cc3)CCOC(C(C)C)C2)cc1 (centres undefined)	-4.7%	-7.9	i	9.0	6.8	-1.5%
COc1ccc(S(=O)(=O)N2CCOC2CNC(=O)C(=O)NCCN2CCOCC2)cc1OC (centres undefined)	3.5%	-16.5	i	7.7	-2.3	12.7%
O=C(CCNS(=O)(=O)c1cccc2nsnc12)NCc1ccc(F)cc1	2.1%	32.4	i	-14.5	-4.5	0.0%
COc1ccc(C(CNC(=O)COc2ccc(Cl)cc2C)N2CCCCC2)cc1 (centres undefined)	-5.2%	30.7	i	-13.5	-15.9	?
COCCSc1ccccc1C(=O)Nc1cc([N+](=O)[O-])ccc1OC	.	-14.5	i	-3.0	-2.7	-30.3%
SMILES	ATXN2 expr inh	IL1B secr inh	S2 tox	DRD3 antagonist	D3 ag	a7 integrin act
O=C(CSc1nc2c(sc3ccccc32)c(=O)n1-c1ccccc1)NCc1ccco1	68.8%	-14.4	?	29.7	-8.0	8.4%
O=[N+]([O-])c1ccc(NN=Cc2cccc([N+](=O)[O-])c2)cc1	?	?	?	?	-14.3	-0.2%
CC(C)=CCc1c2c(c3occ(-c4ccc(O)c(O)c4)c(=O)c3c1O)C=CC(C)(C)O2	22.4µM*	-61.6*	?	2.1	-9.3	-56.2%
NC(N)=Nc1ccc(C=C2C=Cc3ccccc32)cc1	-4.5%	-68.3*	?	-9.3	4.7	-56.0%
O=c1c2ccccc2[nH]c2ccc(O)cc12	-11.5%	-70.8*	.	-5.2	-17.7	23.1%
CCCOc1ccc(-c2c(C(=O)N/N=C/c3ccc(C)o3)nnn2-c2nonc2N)cc1	.	1.5	i	3.7	-6.0	3.9%
COC(=O)Cn1cnc(C(=O)Nc2ccc(C)c(C)c2)n1	3.1%	3.7	i	0.0	13.6	5.7%
O=C(Nc1ccccc1N1CCOCC1)c1cc2c(s1)CCCCC2	14.0%	-13.8	i	6.9	-1.5	5.7%
O=C(Cc1ccccc1)Nc1ccccc1C(=O)N1CCCCCC1	-4.5%	8.7	i	9.7	-8.5	?
C#CCOCCOCCOCCNc1nc(N2CCN(C(=O)[C@H](CCCCN)n3cc(CN)nn3)CC2)nc(N2CCN(C(=O)[C@H](CCCCN)n3cc([C@@H](N)[C@H](C)CC)nn3)CC2)n1	-1.0%	-6.6	i	-11.2	0.3	11.6%
CC(C)NC(=S)N/N=C/c1ccc(C(C)(C)C)cc1	-4.8%	-68.2*	i	-19.3	-1.4	-30.0%
O=S(=O)(c1ccccc1)c1nc(-c2ccccc2Cl)oc1N1CCCCCC1	-5.7%	.	i	.	-7.1	.
Cc1ccc(-c2csc3nc4cc(C(N)=O)ccc4c(=O)n23)cc1	-15.8%	-17.5	i	-61.0*	0.5	-19.7%
CC(C)(C)OC(=O)CNC(=O)c1[nH]cnc1C(=O)NC1CCNCC1	-6.6%	2.9	i	-1.6	-12.4	12.2%
COc1ccc(OC)c(/C=N\NC(=O)CSc2nnc(CCCc3ccc(OC)c(C)c3)o2)c1	-6.6%	-17.9	i	7.3	4.7	-20.3%
CC1=C(C(=O)OC2CCCCCCC2)C(c2cc3c(cc2Br)OCO3)CC(=O)N1 (centres undefined)	?	-58.5*	i	13.2	0.0	-77.2%
COc1ccc(NC(=O)NNC(=O)COc2ccc3cc(Br)ccc3c2)c(OC)c1	0.7%	14.7	i	28.6	0.9	-21.9%
O=S(=O)(Nc1ccc(O)c2ccccc12)c1ccc(F)cc1	31.6µM*	15.8	?	?	-10.5	-13.8%
COc1ccc(NC(=O)c2cc(-c3cc(F)ccc3OCC3CCCO3)n[nH]2)cc1OC (centres undefined)	?	-80.5*	?	62.3	7.6	.
COc1ccc(OC)c(NC(=O)CCN2CCN(c3ccccc3F)CC2)c1	-9.3%	-21.1	?	1.5	64.2*	1.8%
